Laboratory results: the OligoGym collection

target: PCTP; assay: pooled miR-30 sensor sort-seq; sequence = guide strand; details: shRNA
Note: reference of the scale not given here.

Row | Sequence | sensor-assay potency score (higher = more potent)
1 | TTTGCTAGCTGCCACAGCCATC | -1.46
2 | AAGTCCAGTCTTCTTGTCCAGC | -1.17
3 | TAGAGTTCTTTAACATACTGGT | 0.218
4 | TAGAACACACTTTTCTTCCCAG | 0.135
5 | TTCTTTAACATACTGGTCCCAT | -0.412
6 | TTCTTGTTCATAGAGTTCTTTA | -0.702
7 | TACATTTCTAAATATTCTGGGA | -0.38
8 | TTGCACAATGGAATGATCGTGT | 0.345
9 | TTGAACTGTAGAAGAAGGCAGC | -0.297
10 | TAACATACTGGTCCCATTGTTT | -0.841
11 | TTATAGAACACACTTTTCTTCC | -0.218
12 | TTCATTATAGAACACACTTTTC | -1.43

target: PC; assay: as above; details: shRNA

Row | Sequence | sensor-assay potency score (higher = more potent)
13 | TTCATCTGCTTTCTGCCGGTGC | -0.101
14 | TTGAGGGAGTCAAACACACGGA | 0.00371
15 | TTGATGTCTATCACCTTCCCAG | -0.547
16 | TCTCGCAGCAGGATGTCTCTGA | 0.144
17 | TTGACCTCCTTGAACTTGGAGC | -0.629
18 | TTGTTGAGCACATTCTGCAGGA | 0.211
19 | TACTGCAGTGAGTACTTGGTGC | -0.271
20 | TTGAAGACCACGTTGTCTGGGT | 0.437
21 | TAGTACTGCAGTGAGTACTTGG | -0.46
22 | TTGGTCACATGAACCTTGCGGA | 0.159
23 | TTCTTGACCTCCTTGAACTTGG | -0.463
24 | TTCTCGTCGATGAACTGGGTGT | -0.428

target: PDE12; assay: as above; details: shRNA

Row | Sequence | sensor-assay potency score (higher = more potent)
25 | TTCTTTGTGAAGTGGGTCGGAC | -0.551
26 | TGAAATTGTAGTAAATCGCTAA | 0.612
27 | TTGTAGTAAATCGCTAACTAAA | -1.21
28 | TAGTACATAAGCATGATTCATT | -0.285
29 | TTGAAGTTTACATATAAGCTTT | -0.258
30 | TATCCTTTTAGAAGAGTCCTTT | 0.141
31 | TTCACCACAAGCACTTTTCAGC | -0.0283
32 | TAAATCGCTAACTAAATTGAGG | -0.622
33 | TAACTTAAGTCTCTCACCCTTA | -0.0358
34 | AAATGTAATCTAGACATCCATG | -1.09
35 | TTGAGGTAGAGGTAGACCCTAA | -0.795
36 | TAACTTCTTCATGACTAGGTAA | -0.476

target: PDE1C; assay: as above; details: shRNA

Row | Sequence | sensor-assay potency score (higher = more potent)
37 | TGAACGATGCTCTTGAACCGGG | -0.343
38 | TTTCTTTGAATCATTTCCGATG | -0.853
39 | TTTGAAGTCACCATTCTGTTGC | 0.443
